High-throughput results deposited in PubChem by National Center for Advancing Translational Sciences (NCATS).
BAZ2B inh: inhibitors of human BAZ2B bromodomain. Q9UIF8. AlphaScreen BAZ2B-H3K14Ac peptide displacement. Potency, µM (highest dose often 114 µM), actives largely listed as inhibitors. 360,000 compounds, 4.4% hits. AID 504333; also: nearly all actives have a fitted effect of over 60% in size
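AlphaScreen displacement: compounds (up to 110uM) incubated 30 min at room temperature with a preformed 50 nM BAZ2B/50 nM biotinylated H3K14Ac peptide complex in PBS pH 7.4 with Tween-20. Donor and acceptor beads at 10 ug/mL final added, 20 min light-protected before reading.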
CtBP-E1A blk: blocks the CtBP interaction with E1A; AlphaScreen GST-E1A/His-CtBP binding, 1536-well; stronger effect = lower value; activity change, % (concentration not given with the values); AID 651724; 340,000 compounds, 0.49% hits; in the data active = activity change below about -65%; inconclusive = mostly about -30% to -63%
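Protein mix (5X: 125 nM each GST-E1A, His-CtBP) was incubated with pinned compound 2 h at 37 deg C in dark, in 50 mM Tris pH 8.0 buffer with 300 mM NaCl. Glutathione donor and nickel acceptor beads followed; AlphaScreen signal read after 1 h.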
HP1b chromo inh: HP1-beta chromodomain-methylated histone interaction inhibition; P83916; AlphaScreen HP1-beta / biotin-H3K9me3 peptide binding; Potency, µM (top dose mostly 114 µM), actives largely listed as inhibitors; 390,000 compounds, 0.56% hits; also: nearly all actives have a fitted effect of over 70% in size
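AlphaScreen: HP1-beta (50 nM) preformed 30 min with biotin-H3(1-18)K9me3 peptide (50 nM) in PBS pH 7.4, 0.01% Tween-20. Compound added for 30 min at RT, then streptavidin donor/nickel chelate acceptor beads (10 ug/mL) for 30 min.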
JMJD2A Tudor inh: JMJD2A Tudor domain (human) inhibition. O75164. AlphaScreen JMJD2A-Tudor / H3K4me3 peptide binding. Potency, µM (doses to about 114 µM), most hits filed as inhibitors. 390,000 compounds, 4.4% hits; also: nearly all actives have a fitted effect of over 50% in size
TDP1 block: blocks human tyrosyl-DNA phosphodiesterase 1; Q9NUW8; recombinant TDP1, AlphaScreen DNA substrate cleavage; Potency, µM (series often up to 130 µM), usual class: inhibitors; 350,000 compounds, 0.28% hits; also: nearly all actives have a fitted effect of over 40% in size
Target sequence (Q9NUW8 whole entry, looked up): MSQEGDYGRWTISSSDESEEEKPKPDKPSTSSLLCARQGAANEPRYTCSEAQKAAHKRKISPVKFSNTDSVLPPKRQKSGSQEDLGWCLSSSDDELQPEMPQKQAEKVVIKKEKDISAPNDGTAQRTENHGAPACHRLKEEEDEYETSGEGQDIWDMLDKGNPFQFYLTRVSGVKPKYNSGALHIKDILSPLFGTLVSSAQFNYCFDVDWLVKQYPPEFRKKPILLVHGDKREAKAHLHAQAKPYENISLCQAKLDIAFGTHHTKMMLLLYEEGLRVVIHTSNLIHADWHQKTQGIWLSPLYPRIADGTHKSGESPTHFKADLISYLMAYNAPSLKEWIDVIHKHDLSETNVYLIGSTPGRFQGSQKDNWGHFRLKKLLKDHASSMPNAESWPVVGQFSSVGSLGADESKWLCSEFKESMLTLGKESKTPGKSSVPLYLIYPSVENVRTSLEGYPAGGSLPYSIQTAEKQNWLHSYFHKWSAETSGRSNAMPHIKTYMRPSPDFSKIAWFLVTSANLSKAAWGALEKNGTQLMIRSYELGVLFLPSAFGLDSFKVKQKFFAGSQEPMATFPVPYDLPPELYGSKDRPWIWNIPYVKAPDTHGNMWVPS
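Steps: enzyme plus compound, 15 min RT; add biotin/phosphotyrosine-FITC oligonucleotide (15 nM final), react 5 min; add donor/acceptor beads (10 ug/ml final), 10 min; read AlphaScreen. Tdp1 at 1 nM final.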
Six1-Eya2 blk: Six1/Eya2 interaction inhibition; AlphaScreen GST-Six1/His-Eya2 binding, biochemical; stronger effect = lower value; Q15475+O00167; activity change, % (test concentration not listed); AID 651725; 360,000 compounds, 0.56% hits; in the data active = activity change below about -65%; inconclusive = mostly about -30% to -63%
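Six1/Eya2 binding was read as AlphaScreen signal after compounds were pinned into GST-Six1 plus His-tagged Eya2 (5X stock 250/500 nM) in pH 8.0 Tris/NaCl/TCEP buffer, beads added, then incubated 1 h, 37 C, dark.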
Numbers stand for hits. Only some compounds are listed: those with a hit (about 5.3% of all), similar ones and a draw of the others. Unless noted, calls follow the shape of the dose curve; as a rule, active = well fitted inhibition curve with a large enough effect; inconclusive = small, poorly fitted or top-dose-only effect; inactive = no such curve, though single readings can be large or run the other way.

`CCOc1ccc(C2C3=C(Nc4nc(N)[nH]c(=O)c42)c2ccccc2C3=O)cc1` (stereo unspecified) gave BAZ2B inh inactive, CtBP-E1A blk inactive, HP1b chromo inh inactive, JMJD2A Tudor inh inconclusive, TDP1 block inactive and Six1-Eya2 blk -72.
For CC(=O)OCC(CO)OC(C)=O (stereo unspecified) (tested in a mixture with another compound) the results were TDP1 block inactive.
For Oc1ccc(Nc2ccc3ccccc3c2)cc1 the results were CtBP-E1A blk inactive, HP1b chromo inh inconclusive, JMJD2A Tudor inh 39.8µM and Six1-Eya2 blk inconclusive.
COc1ccc(-n2c(O)c(/C=N/NS(=O)(=O)c3ccc(C)cc3)c3ccccc3c2=O)cc1OC was read as BAZ2B inh inconclusive, CtBP-E1A blk inactive, HP1b chromo inh inactive, JMJD2A Tudor inh inconclusive, TDP1 block inactive and Six1-Eya2 blk inactive.
Screening Cc1cccc(CNC(=O)c2ccc(C)c(-n3c(C)nc4cccnc43)c2)c1 returned BAZ2B inh inactive, HP1b chromo inh inactive, JMJD2A Tudor inh inactive and TDP1 block inactive.
`CCN(CC(=O)Nc1ccc2c(c1)OCCO2)CC(=O)Nc1ccccc1C(F)(F)F` gave CtBP-E1A blk inactive, HP1b chromo inh 28.2µM, JMJD2A Tudor inh 5.01µM, TDP1 block inactive and Six1-Eya2 blk inactive.
Cc1ccc(OCCCn2ccnc2)cc1C was read as BAZ2B inh inconclusive, CtBP-E1A blk inactive, HP1b chromo inh inactive, JMJD2A Tudor inh inactive, TDP1 block inactive and Six1-Eya2 blk inactive.
Screening Cc1ccc(Sc2ccc(N3CCC(C(=O)Nc4ccc(Cl)cc4)CC3)nn2)cc1 returned BAZ2B inh inactive, HP1b chromo inh inactive, JMJD2A Tudor inh inactive and TDP1 block inactive.
CC(=O)N1CCc2c(sc3c2c(=O)n(CCc2ccccc2)c(=O)n3CC(=O)Nc2ccccc2F)C1 was read as BAZ2B inh inactive, HP1b chromo inh inactive, JMJD2A Tudor inh inactive and TDP1 block inactive.
`CCN(CC)c1ccc(N=Nc2ncn[nH]2)cc1` gave CtBP-E1A blk -74, HP1b chromo inh inactive, JMJD2A Tudor inh inconclusive, TDP1 block inactive and Six1-Eya2 blk -69.
Screening CC(C)OC(C)C returned TDP1 block inactive.
For CCN1/C(=C/C=C/c2oc3ccc(-c4ccccc4)cc3[n+]2CC)Oc2ccc(-c3ccccc3)cc21 the results were BAZ2B inh 28.2µM, CtBP-E1A blk inactive, HP1b chromo inh inactive, JMJD2A Tudor inh inconclusive, TDP1 block inactive and Six1-Eya2 blk inactive.
For Cc1c(Br)c(O)c(Br)c(O)c1/C=N/n1c(-c2ccccc2)n[nH]c1=S the results were BAZ2B inh inactive, CtBP-E1A blk inconclusive, HP1b chromo inh inconclusive, JMJD2A Tudor inh 25.1µM and Six1-Eya2 blk inactive.
`O=C(COC(=O)/C=C/c1cccc(F)c1)Nc1ccc(Cl)cn1` gave BAZ2B inh inactive, CtBP-E1A blk inactive, HP1b chromo inh inactive, JMJD2A Tudor inh inactive, TDP1 block inactive and Six1-Eya2 blk inactive.
S=c1[nH]nc(-c2cc(-c3ccco3)[nH]n2)n1-c1ccccc1 was read as BAZ2B inh inconclusive, CtBP-E1A blk inactive, HP1b chromo inh inactive, JMJD2A Tudor inh 50µM, TDP1 block inactive and Six1-Eya2 blk inactive.
CCOC(=O)C1CCN(c2ncnc3c2nnn3C)CC1 was read as BAZ2B inh inactive, HP1b chromo inh inactive, JMJD2A Tudor inh inactive and TDP1 block inactive.
Screening O=C1c2ccccc2C(Nc2cccnc2)N1Cc1ccc2c(c1)OCO2 (stereo unspecified) returned BAZ2B inh inactive, CtBP-E1A blk inactive, HP1b chromo inh inactive, JMJD2A Tudor inh inactive, TDP1 block inactive and Six1-Eya2 blk inactive.
For COc1cc(/C=C/C(=O)OCC(=O)Nc2ccc(C)c(S(=O)(=O)N3CCCCC3)c2)ccc1O the results were BAZ2B inh inconclusive, CtBP-E1A blk inactive, HP1b chromo inh inactive, JMJD2A Tudor inh 35.5µM, TDP1 block inactive and Six1-Eya2 blk inactive.
Screening Oc1ccc(/C=N/n2c(-c3ccccc3)n[nH]c2=S)cc1Br returned BAZ2B inh inactive, HP1b chromo inh inactive, JMJD2A Tudor inh 8.91µM, TDP1 block inactive and Six1-Eya2 blk inactive.
For O=C(CSc1ccc(Cl)cc1)Nc1nnc(-c2ccco2)o1 the results were BAZ2B inh 50µM, CtBP-E1A blk inactive, HP1b chromo inh inactive, JMJD2A Tudor inh inconclusive and Six1-Eya2 blk inconclusive.
CC(C)C[C@@H](CNCC(=O)[C@H](CC(C)C)NC(=O)c1[nH]cnc1C(=O)N[C@@H](C)CN)NC(=O)c1nc[nH]c1C(=O)N[C@@H](C)C(=O)O was read as CtBP-E1A blk inactive, HP1b chromo inh inactive, JMJD2A Tudor inh inactive and Six1-Eya2 blk inactive.
Screening Cc1ccccc1C(=O)NCC(c1cccnc1)N1CCc2ccccc21 (stereo unspecified) returned BAZ2B inh inactive, HP1b chromo inh inactive, JMJD2A Tudor inh inactive and TDP1 block inactive.
Cc1ccc2[nH]c3c(N4CCN(Cc5ccc6c(c5)OCO6)CC4)ncnc3c2c1 was read as BAZ2B inh inconclusive and TDP1 block inactive.
Screening CCOc1ccc(C(=O)NCCCn2ccnc2)cc1 returned BAZ2B inh inactive, CtBP-E1A blk inactive, HP1b chromo inh inactive, JMJD2A Tudor inh inactive, TDP1 block inactive and Six1-Eya2 blk inactive.
For C=CCn1c(-c2cccc(OCC)c2)n[nH]c1=S the results were BAZ2B inh inactive, CtBP-E1A blk inactive, HP1b chromo inh inactive, JMJD2A Tudor inh 22µM, TDP1 block inactive and Six1-Eya2 blk inactive.
CCCN(C(=O)Cn1nc(Cc2ccncc2)c2ccccc2c1=O)c1ccccc1C was read as BAZ2B inh inactive, HP1b chromo inh inactive, JMJD2A Tudor inh inactive and TDP1 block inactive.
`CCOC(=O)c1ccc(NC(=O)CCc2c(C)nc3cc(-c4ccc(OC)cc4OC)nn3c2C)cc1` gave BAZ2B inh inactive, HP1b chromo inh inactive, JMJD2A Tudor inh inactive and TDP1 block inactive.
`O=C(O)CSc1nnc(-c2cccc(S(=O)(=O)N3CCOCC3)c2)n1-c1ccc(F)cc1` gave HP1b chromo inh inactive, JMJD2A Tudor inh inactive, TDP1 block inactive and Six1-Eya2 blk inactive.
For O=C(O)CNS(=O)(=O)c1ccc2c3c(cccc13)C(=O)N2 the results were BAZ2B inh inactive, CtBP-E1A blk inactive, HP1b chromo inh inactive, JMJD2A Tudor inh 28.2µM, TDP1 block inactive and Six1-Eya2 blk inactive.
CCCCNC(=O)c1ccccc1Cl was read as BAZ2B inh inactive, CtBP-E1A blk inactive, HP1b chromo inh inactive, JMJD2A Tudor inh inactive, TDP1 block inactive and Six1-Eya2 blk inactive.
Screening CCN1CCN(CC(=O)N/N=C/c2ccc(F)cc2F)CC1 returned BAZ2B inh 50µM, CtBP-E1A blk inactive, HP1b chromo inh inconclusive, JMJD2A Tudor inh 2.8µM, TDP1 block inactive and Six1-Eya2 blk inactive.
